Assay outcomes: PubChem BioAssay, The Scripps Research Institute Molecular Screening Center
ABHD5 PLIN5 PPI = inhibitors of human ABHD5-perilipin-5 interaction. Q00G26+Q8WTS1. Split G. princeps luciferase complementation, luminescence, 4 h. inhibition, % at 4 µM. actives 0.78% (n = 360,000). AID 602281;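 active means inhibition above the mean inhibition across every tested compound plus 3 SD, cut at about 22% in these data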;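 further: 0% = DMSO only wells and the 100% control is not disclosed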
TLR9-MyD88 block = blocks human TLR9 binding to MyD88. AID 504734. actives 0.21% (n = 340,000). inhibition, % at 4.98 µM. CHO BLA complementation TLR9-MyD88, CCF4 FRET ratio. Q9NR96+Q99836;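 active means inhibition above the mean over all tested compounds plus 3 SD, cut at about 21% in these data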;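 further: 0% = DMSO only wells and 100% = clavulanate BLA inhibitor control wells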
Target sequence (Q99836 whole entry, looked up): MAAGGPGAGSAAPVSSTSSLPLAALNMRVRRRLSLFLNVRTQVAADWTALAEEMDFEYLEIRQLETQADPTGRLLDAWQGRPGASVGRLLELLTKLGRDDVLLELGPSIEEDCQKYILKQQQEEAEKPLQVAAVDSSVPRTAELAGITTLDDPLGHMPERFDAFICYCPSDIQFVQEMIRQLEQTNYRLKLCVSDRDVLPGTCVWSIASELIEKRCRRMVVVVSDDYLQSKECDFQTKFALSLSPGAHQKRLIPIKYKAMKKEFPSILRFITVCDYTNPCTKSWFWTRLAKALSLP
Target sequence (Q9NR96 whole entry, looked up): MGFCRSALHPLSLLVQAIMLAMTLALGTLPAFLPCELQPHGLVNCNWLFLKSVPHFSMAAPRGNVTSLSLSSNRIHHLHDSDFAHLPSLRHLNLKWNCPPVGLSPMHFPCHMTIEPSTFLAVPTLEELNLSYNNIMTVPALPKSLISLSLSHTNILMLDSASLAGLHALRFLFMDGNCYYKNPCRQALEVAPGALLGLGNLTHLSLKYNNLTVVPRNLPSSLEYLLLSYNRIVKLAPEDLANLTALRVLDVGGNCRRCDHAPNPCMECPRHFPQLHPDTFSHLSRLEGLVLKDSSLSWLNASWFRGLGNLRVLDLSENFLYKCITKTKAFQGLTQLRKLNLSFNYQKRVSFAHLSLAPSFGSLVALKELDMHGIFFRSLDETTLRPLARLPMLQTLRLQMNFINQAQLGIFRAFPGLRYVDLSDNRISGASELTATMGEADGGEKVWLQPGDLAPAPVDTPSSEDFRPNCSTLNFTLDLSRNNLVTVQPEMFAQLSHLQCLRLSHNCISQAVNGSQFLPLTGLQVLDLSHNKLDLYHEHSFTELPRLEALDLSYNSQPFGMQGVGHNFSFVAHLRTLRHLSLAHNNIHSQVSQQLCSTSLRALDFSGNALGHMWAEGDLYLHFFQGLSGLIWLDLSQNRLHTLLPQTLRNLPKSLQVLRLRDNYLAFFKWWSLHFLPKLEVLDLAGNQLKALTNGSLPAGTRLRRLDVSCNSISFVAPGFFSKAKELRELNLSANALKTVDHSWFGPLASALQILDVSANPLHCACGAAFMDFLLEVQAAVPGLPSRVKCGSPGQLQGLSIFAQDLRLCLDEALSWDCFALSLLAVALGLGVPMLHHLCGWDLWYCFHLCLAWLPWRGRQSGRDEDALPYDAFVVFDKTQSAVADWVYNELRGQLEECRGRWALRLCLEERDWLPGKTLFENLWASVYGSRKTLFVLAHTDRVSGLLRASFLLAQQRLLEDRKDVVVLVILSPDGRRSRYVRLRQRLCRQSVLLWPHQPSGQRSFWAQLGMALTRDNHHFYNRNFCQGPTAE
NOD2-RIPK2 inh = NOD2-RIPK2 protein interaction inhibition; O43353; CHO BLA complementation NOD2-RIPK2, CCF4 ratio; inhibition, % at 4.98 µM; actives 0.38% (n = 360,000); AID 624267; in the data active means inhibition above about 21%;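 further: 0% = vehicle only and 100% = reference blocker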
PRMT1 FP inh = inhibitors of human PRMT1 | Q99873 | recombinant PRMT1, activity-based probe fluorescence polarization | inhibition, % at 2.79 µM | actives 1.3% (n = 370,000);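 active means inhibition above about 21% made by adding two undisclosed values, limit read from the data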
rCAG binder = binds r(CAG) RNA repeats; r(CAG) RNA repeat, TO-PRO-1 dye displacement fluorescence; inhibition, % at 3 µM; actives 1.3% (n = 370,000); AID 651821;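 active means inhibition above the plate cutoff, the mean of all test compounds on that plate plus 3 SD, cut at about 35% in these data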;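 further: 0% = DMSO alone and 100% = 100 µM mitoxantrone as full dye displacement; higher means more dye released from RNA so lower well fluorescence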
TLR4-MyD88 BLA = TLR4-MyD88 interaction inhibition in cells | AID 861 | HeLa CL3-4 TLR4/MyD88 BLA complementation, FRET ratio | inhibition, % at 8.4 µM | actives 0.18% (n = 200,000) | O00206+Q99836; in the data active means inhibition above about 25%;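 further: 0% = vehicle and 100% = reference inhibitor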
PRMT1 inh conf = PRMT1 (human) inhibition, FP confirmation. shares compounds with PRMT1 FP inh. recombinant His-PRMT1, activity-based probe fluorescence polarization. inhibition, % at 2.79 µM. actives 42% (n = 3,300);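 active means mean inhibition across replicates above the hit cutoff derived for the earlier primary screen, cut at about 22% in these data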
Active calls of the source: *; · = not tested or not shown. Shown are actives, neighbours in structure and some others; about 3.3% of the full set was active somewhere.

SMILES	ABHD5 PLIN5 PPI	TLR9-MyD88 block	NOD2-RIPK2 inh	PRMT1 FP inh	rCAG binder	TLR4-MyD88 BLA	PRMT1 inh conf
Cc1ccc(NC(=O)c2ccc(Cl)c(N3C(=O)C=CC3=O)c2)cc1	39*	18	51*	92*	17	19	89*
CC(=O)c1sc(-c2ccc(F)cc2)cc1NS(=O)(=O)c1ccc(C)cc1	0	-5	-4	1	1	·	·
CCOC(=O)N1C(=O)C[C@](Sc2ccc(OC)cc2)(C(=O)N2CCCC2)[C@H]1c1ccc(OC)cc1	·	·	·	56*	2	·	40*
COc1cc(C(=O)NCC(=O)OCCN2C(=O)c3ccccc3C2=O)cc(OC)c1OC	-2	-6	-3	-3	-6	3	·
COc1cccc(-c2nnc(NC(C)=O)o2)c1	9	3	-10	-4	2	·	·
COc1cc(/C=C2\SC(=Nc3ccccc3)NC2=O)cc(Cl)c1O	7	5	-4	-10	-12	·	·
COc1ccc(N2CSC3=C(C#N)C(c4cccc(OC)c4OC)CC(=O)N3C2)cc1 (stereo not given)	-16	3	13	41*	28	-9	68*
COc1ccc(NC(=O)CSc2nnnn2C2CC2)cc1S(=O)(=O)N1CCOCC1	-2	-11	-7	38*	8	·	-2
COc1ccc(Cl)cc1NC(=O)CN(C)CC(=O)Nc1ccc(C)cc1Br	-2	-1	4	0	-5	12	·
COc1ccc2c(c1)CCCC21NC(=O)N(CC(=O)c2cc(F)ccc2F)C1=O (stereo not given)	3	-4	3	1	6	·	·
Cc1ccc(C)c(NC(=S)c2nc3ccccc3s2)c1	-9	-4	-16	29*	-2	10	9
C(=C\c1ccco1)/c1ccc2ccccc2n1	12	·	-3	38*	19	·	12
COc1ccc(/C=C(\C#N)C(=O)NCc2cccnc2)cc1OC	1	6	-12	-1	-6	-10	·
CCOc1ccc(NC(=O)c2ccc(Cl)c(NC(=O)c3ccco3)c2)cc1	-1	1	-2	-1	-2	·	·
Cc1cc2nc(-c3ccc(SCc4ccc(C(=O)O)cc4)nc3)[nH]c2cc1C	-6	5	1	26*	22	-28	22*
CC(=O)Nc1cc(-c2ccccc2N(C)C)cn2c(-c3cccc(C(F)(F)F)c3)cnc12	-9	·	-2	99*	-1	·	1
Cc1ccc(S(=O)(=O)CCC(=O)OC(C)C(=O)N2CCc3ccccc32)cc1 (stereo not given)	-2	1	-7	6	-6	·	·
CCOC(=O)N1C(=O)C[C@](Sc2ccc(OC)cc2)(C(=O)N2CCN(c3ncccn3)CC2)[C@H]1c1ccc(OC)cc1	·	·	·	41*	10	·	33*
CC(C(=O)NC1C(=O)N2C(C(=O)O)=C(CSc3nnnn3C)CSC12)n1cc(Cl)cn1 (stereo not given)	10	7	3	30*	9	-1	9
CCc1ccc(CNC(=O)CCC(=O)N2Cc3cccc(OC)c3Oc3ncccc32)cc1	0	5	-5	4	-5	·	·
Cc1ccc(-c2cccc(NC(=O)C3C4C=CC(C4)C3C(=O)O)c2)o1 (stereo not given)	3	-10	-3	54*	6	7	-2
Cc1ccc2[nH]c(O)c(N=NC(=O)c3ccc(NS(=O)(=O)c4cccs4)cc3)c2c1	-5	-7	-6	1	11	·	·
O=C(CSc1ccc(-c2ccco2)nn1)NCc1ccccc1	2	1	5	41*	9	-3	16
NC(=O)C1CCN(C(=S)c2ccc(-c3ccc(Br)cc3)o2)CC1	-1	·	-1	46*	3	8	60*
COC(=O)C[C@H]1c2cc(F)ccc2S(=O)(=O)N1Cc1ccccc1	5	1	-8	1	1	·	·
SMILES	ABHD5 PLIN5 PPI	TLR9-MyD88 block	NOD2-RIPK2 inh	PRMT1 FP inh	rCAG binder	TLR4-MyD88 BLA	PRMT1 inh conf
CCC(C)NC(=O)C1CCCN(S(=O)(=O)c2ccc3c(c2)CC(C)N3C(C)=O)C1 (stereo not given)	-4	2	-2	26*	1	·	8
COc1ccc(NC(=O)CS(=O)(=O)c2cn(CC(=O)N3CCOCC3)c3ccccc23)cc1OC	-13	1	-4	35*	-1	·	21*
Clc1cc(Cl)cc(C2=NCCC(c3ccccc3)O2)c1 (stereo not given)	·	·	·	·	·	-2	·
COc1ccc(S[C@]2(C(=O)N3CCN(c4ncccn4)CC3)CC(=O)N(P(=O)(OC)OC)[C@@H]2c2ccc(OC)cc2)cc1	·	·	·	12	2	·	·
CN(CC(=O)N1CCOCC1)C(=O)CSc1nc2ccccc2s1	0	6	-2	26*	2	4	34*
CCOC(=O)c1ccc(NC(=S)N2CCSC2c2ccc(Cl)cc2)cc1 (stereo not given)	-21	3	1	84*	-1	-4	0
O=S1(=O)CC(N2CCCC2)CN1 (stereo not given)	·	·	·	-2	2	·	·
Cc1ccc(C2=N/C(=C\c3coc4ccccc4c3=O)C(=O)O2)cc1	·	·	·	37*	14	·	1
COc1cccc(CNC(=O)CSc2ccc(-c3ccco3)nn2)c1	9	2	1	8	1	15	·
O=[N+]([O-])c1cc(-c2ccc(C(=S)N3CCOCC3)o2)ccc1Cl	-35	-12	1	44*	16	4	18
Cc1cc(O)c(N=Cc2cc3c(cc2[N+](=O)[O-])OCO3)cc1C	10	-13	7	25*	7	·	22*
O=c1oc2cc(O)ccc2cc1S(=O)(=O)c1ccccc1	2	-112	-40	7	1	·	·
O=C(Nc1ccc(F)cc1)C(c1ccnc2ccccc12)N1CCN(CC(=O)N2CCCC2)CC1 (stereo not given)	-3	·	-23	0	1	·	·
Cc1ccc(C2=NC3(CCCC3)N=C2SCC(=O)Nc2ccc3c(c2)OCCO3)cc1	-34	-2	-8	55*	0	-4	47*
CCOC(=S)SCC(=O)Nc1nccs1	1	-8	-5	46*	-1	-4	13
Fc1ccc(-c2nc3c4ccccc4ccn3c2Cc2cccc(F)c2)cc1	·	·	·	-1	7	·	·
CSCCC(C(=O)Nc1c(C)cccc1C)N1CCN(c2ccc(C(F)(F)F)cn2)CC1 (stereo not given)	-3	·	3	1	2	·	·
CC(C)N1CCC(C)(C(=O)Nc2ccc(Cl)c(Cl)c2)C1 (stereo not given)	-3	·	0	0	0	·	·
Cc1ccc(-c2n[nH]c(=S)n2C)cc1	2	4	2	1	1	2	·
Cc1csc(NC(=O)CSc2nc3ccccc3s2)n1	1	4	-11	2	6	3	·
COc1cc2oc(=O)ccc2c(OC)c1CC(O)C(C)(C)O (stereo not given)	-4	8	-2	-1	1	·	·
c1ccc([C@H]2CN3C(=N2)Sc2ccccc23)cc1	-4	4	5	29*	8	·	20
Cc1cccc(N2C(=O)CC(Sc3nnc(C)s3)C2=O)c1 (stereo not given)	2	-7	-6	61*	8	0	44*
C/C=C\C=C/C(=O)Nc1cccc(C2=NOC3(C2)C[C@@H](C(N)=O)N(C(=O)/C=C/C=C\C)C3)c1 (stereo not given in full)	17	3	-2	·	·	·	·
Cc1c(NS(=O)(=O)c2cccs2)cccc1-c1nc2cccnc2s1	-1	-3	-1	5	12	·	·
